Molecules are shown by their SMILES. The campaign covered roughly 69,000 compounds. About 8,600 (12%) showed an effect of 50% or more. This excerpt belongs to a sample that is enriched for strong results.

The experiment deals with Plasmodium berghei. The experiment in a line: Screen against P. berghei liver stage (PbLuc), transformed with Luciferase, at 10uM. It counts as functional, HepG2. To be noted: tested at 10 uM.
For `NCCc1nc(N[C@@H](CO)c2ccccc2)c2ccccc2n1`, the INHIBITION came out at 31.9%.

As for `c1csc(CN2CC[C@H]3O[C@@H](COCC4CC4)CC[C@H]32)c1`, the INHIBITION is reported as 73%.

On to `O=C(Nc1ccccc1)c1cc2n(n1)CCCN(C(=O)c1ccc[nH]1)C2`, for which the INHIBITION was 28.5%.

`O=C(CCOc1ccccc1F)NC1CCCN(c2ccccn2)C1` (stereo not drawn): the INHIBITION is listed as -3.71%.

On to `O=C(Cc1ccccc1)N1CC[C@@H]2CNS(=O)(=O)[C@@H]2CC1`, for which the INHIBITION stood at 54.1%.

For the molecule `c1cnc(N2CCOCC3(CN(Cc4nccs4)CCO3)C2)nc1` (stereo not drawn), the INHIBITION turned out to be -34.7%.

With `Cn1ccnc1CN1CC[C@@H](NS(C)(=O)=O)[C@@H]1Cc1ccccc1`, the INHIBITION is listed as 45.1%.

With `O=C(NC1CCC1)[C@@H]1C[C@@H]2CCN(Cc3cccs3)C[C@@H]2O1`, the INHIBITION is 50%.

On to `CC(C)c1nnc(NC(=O)CCc2cc(F)ccc2F)[nH]1`, for which the INHIBITION turned out to be 53.3%.

In the case of `Cc1csc(N2CCC(NCC3(O)CCc4ccccc43)CC2)n1` (stereo not drawn), the INHIBITION is on record as 42.6%.

As for `COc1ccc(CN(C)[C@@H]2CN(C(=O)c3ccnn3C)C[C@H]2O)cc1`, the INHIBITION is -55%.

With `CCN(Cc1ccncc1)CC1(C)Cc2c(N)nc(N)nc2O1` (stereo not drawn), the INHIBITION was determined as 14.27%.

Consider `Clc1cc(NCc2ncc[nH]2)nc2[nH]ccc12`, for which the INHIBITION is -19.8%.

`COc1ccc(Cl)cc1C(=O)N1CCCC(c2cc(C)[nH]n2)C1` (stereo not drawn): the INHIBITION is recorded as -2.53%.

With `COCCNc1nc2c(c(NCCc3cccs3)n1)CCNCC2`, the INHIBITION was 28%.

`Cc1ccc(S(=O)(=O)N2C[C@H]3C[C@H](NC(=O)c4cscn4)[C@H]3C2)cc1`: the INHIBITION is 25.6%.

As to `O=C(NC1CCN(c2cccc(OC(F)(F)F)c2)C1=O)C1CCC1` (stereo not drawn), the INHIBITION is on record as 34.6%.

Take `CC(C)CC(=O)N1CCN(Cc2cc(-c3ccncc3)nn2C)CC1`: the INHIBITION is reported as -23.8%.

Turning to `CN1CCOC(C(=O)Nc2nnc(Cc3ccc(F)cc3)[nH]2)C1` (stereo not drawn), the INHIBITION is -2.71%.

On to `COc1ccc(OC)c2c(C)cc(N(CCO)CCO)nc12`, for which the INHIBITION is 1.79%.

Regarding `CC(C)c1ccc(OCn2ccc(C(=O)N3CCCC3)n2)cc1`, the INHIBITION worked out at 83.4%.

On to `CC(C)c1noc(CCCC(=O)NCCOc2ccccc2)n1`, for which the INHIBITION is given as 46.4%.

Regarding `Cc1nc(Cc2ccccc2)nc2sc(C(=O)O)c(C)c12`, the INHIBITION was 53.1%.

For `CC(C)n1cc(CN2CCCN(C(=O)c3ccco3)CC2)cn1`, the INHIBITION was 25.1%.

With `Cc1nccc(C2CCCN(S(=O)(=O)N3CCOCC3)C2)n1` (stereo not drawn), the INHIBITION is recorded as 24.075%.

In the case of `Cc1cc(C)n2c(CCCNS(=O)(=O)c3ccc(F)cc3)nnc2n1`, the INHIBITION came out at 15.4%.

For the molecule `O=C(N[C@@H]1CC[C@@H](n2ccnc2)[C@@H]1O)c1cc2c(s1)CCC2`, the INHIBITION was 9.93%.

Consider `Cc1ccc(CN2CCC3(CC2)CC3CN(C)Cc2cccnc2)o1` (stereo not drawn), for which the INHIBITION is listed as -24.9%.

As for `O=C(CCc1ccc(Cl)s1)N1CCC(N2CCNC2=O)CC1`, the INHIBITION came out at 60.9%.

As for `COCCN1CCC2(CCC1=O)CN(C1CCOCC1)CCN2C` (stereo not drawn), the INHIBITION is reported as 17.8%.

In the case of `CNS(=O)(=O)c1ccc(CNC(=O)C2CCCN(C)C2)cc1` (stereo not drawn), the INHIBITION amounted to -34.8%.

Take `Cc1cc(C)n(CC2CCCCN2C(=O)c2ccc3c(c2)OCO3)n1` (stereo not drawn): the INHIBITION is 5.97%.

In the case of `Cc1ccc(N2C[C@@H]3CCCO[C@@H]3[C@H](N3CCCC3)C2)nn1`, the INHIBITION is listed as 20.1%.

With `CCC(=O)c1ccc(OCC(=O)N(C)C(C)c2ccon2)cc1` (stereo not drawn), the INHIBITION was found to be 20.6%.

With `CCN(Cc1cccnc1)CC1(C)Cc2c(N)nc(N)nc2O1` (stereo not drawn), the INHIBITION came out at 4.57%.

Regarding `COCC(=O)NCc1cc(=O)n2c(n1)CN(Cc1ccco1)CCC2`, the INHIBITION was found to be 47.5%.

On to `CCC(=O)N1CCC(O)(c2ncc(OC)nc2OC)CC1`, for which the INHIBITION was 0.0932%.

Turning to `CN1CC(C)(C)CN(C(=O)CCc2ccccc2)CC1=O`, the INHIBITION was 24.5%.

For the molecule `c1cc(-c2cnc(NC3CC3)nc2[C@@H]2CCCO2)ccn1`, the INHIBITION was found to be 5.34%.

With `CCS(=O)(=O)NC[C@]12COC[C@H]1CN(Cc1sccc1C)C2`, the INHIBITION stood at 28.7%.

Turning to `CSCc1ccc(N(C)CC2CCCN(C(C)C)C2)nc1` (stereo not drawn), the INHIBITION was -43.1%.

For the molecule `CN(C)C(=O)N1CCN(c2ccc3ccc(C(=O)NC4CC4)cn23)CC1`, the INHIBITION is recorded as -14.7%.

Take `CNC(=O)c1ncn2c1CN(CCC(C)C)S(=O)(=O)c1ccccc1-2`: the INHIBITION amounted to 64.9%.

Turning to `Cc1nc(-c2cncnc2C2CCCNC2)no1` (stereo not drawn), the INHIBITION is on record as -3.45%.

For the molecule `CC(c1nc(C2CC2)no1)N1CCc2c(ncn2C2CC2)C1` (stereo not drawn), the INHIBITION came out at 17%.

With `Cc1ccc(-c2cccc(N3CCC(NC4CCOCC4)CC3)c2)cc1`, the INHIBITION was 39.3%.

For the molecule `CN1CCc2nnc(C3CCCN3S(=O)(=O)c3ccc(F)cc3)n2CC1` (stereo not drawn), the INHIBITION was -9.08%.

With `COc1ccc(CN2CCOCC3(CCN(C4CCOCC4)C3)C2)cc1` (stereo not drawn), the INHIBITION worked out at 11.6%.

For the molecule `NC(=O)c1ccc(-n2ccnc2-c2cccc(O)c2)cc1N1CCCC1`, the INHIBITION came to 63.5%.

Turning to `CN(C)c1ncc2c(O)nc(C3CCNCC3)cc2n1`, the INHIBITION was -9.51%.

Regarding `O=C(C1CCC1)N1C[C@@H]2CCN(c3cccnc3)C[C@@H]2C1`, the INHIBITION is reported as 5.96%.

On to `Cc1cccc(C(Nc2nccc(-c3ccc(C)nc3C)n2)C2CC2)n1` (stereo not drawn), for which the INHIBITION came to -11.2%.

Take `NCCn1cc(C(=O)N2CCNC(=O)C2c2cccc(F)c2)nn1` (stereo not drawn): the INHIBITION came to -13.8%.

The record behind these values is ChEMBL document CHEMBL4513216, “Probing the Open Global Health Chemical Diversity Library for Multistage-Active Starting Points for Next-Generation Antimalarials” (ACS Infect Dis, 2020).
